Among all 1,300 compounds or so, about 140 (11%) were called active. How the calls were made is not given here. These entries were drawn from the full list. Measured potencies and affinities stand elsewhere.
Biological target: Prostaglandin E2 receptor EP2 subtype (Homo sapiens) (UniProt P43116)
Experiment: compounds shifting PGE2 potency at EP2 – cell-based, human EP2, PGE2 EC50 shift, dose response (AID 1421)
Conditions: EP2-expressing cells, PGE2 EC50 shift by compound; at 20 µM

Sequence of Prostaglandin E2 receptor EP2 subtype (Homo sapiens) (P43116 whole entry, looked up): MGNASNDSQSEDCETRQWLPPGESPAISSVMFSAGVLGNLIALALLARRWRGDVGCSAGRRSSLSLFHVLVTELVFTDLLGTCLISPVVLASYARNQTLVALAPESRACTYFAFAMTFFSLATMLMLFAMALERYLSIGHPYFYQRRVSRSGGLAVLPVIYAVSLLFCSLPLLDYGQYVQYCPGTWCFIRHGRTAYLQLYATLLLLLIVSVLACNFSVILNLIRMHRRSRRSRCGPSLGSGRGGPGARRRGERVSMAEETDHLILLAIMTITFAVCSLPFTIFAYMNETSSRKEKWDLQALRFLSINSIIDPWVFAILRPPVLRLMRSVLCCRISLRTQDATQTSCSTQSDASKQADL

Compound | PGE2 EC50 with compound
CCc1ccccc1NC(=O)/C(=C/c1ccco1)c1ccccc1 | 0.16 nM (inactive)
Cc1ccccc1NC(=O)/C(=C/c1ccccc1)c1ccccc1 | 0.24 nM (inactive)
O=C(O)COc1cccc(NC(=O)c2ccccc2)c1 | 1.05 nM (inactive)
Nc1c(C(=O)NCc2ccccc2)c2nc3ccccc3nc2n1CCCN1CCOCC1 | 0.76 nM (inactive)
Nc1c(C(=O)NCc2ccco2)c2nc3ccccc3nc2n1CCc1ccccc1 | 1.38 nM (inactive)
CCCCNCC(=O)Nc1sc(C)c(C)c1C(=O)OCC | 0.33 nM (inactive)
CCOC(=O)c1c(NC(=O)c2ccoc2C)sc(C(=O)N(C)C)c1C | 0.6 nM (inactive)
CCOC(=O)c1c(NC(=O)CN2CCCCC2)sc2c1CCN(C(=O)OCC)C2 | 0.83 nM (inactive)
CCOC(=O)c1c(NC(=O)c2cccnc2)sc(C)c1C | 0.31 nM (inactive)
Cc1ccccc1-n1c(=O)[nH]c(=O)c2c(N)c(C(=O)c3ccc(Cl)cc3)sc21 | 0.74 nM (inactive)
S=c1[nH]nc(-c2ccco2)n1/N=C/c1ccc(Cl)cc1Cl | 2.86 nM (inactive)
CCOP(=O)(c1ccccc1)c1nc(-c2ccccc2C)oc1N1CCCCC1 (stereo not given) | 0.42 nM (inactive)
CSc1nc(Sc2ccccc2)c2ccccc2n1 | 0.21 nM (inactive)
C=CCSc1nc2ccccc2c(=O)n1Cc1ccccc1 | 0.31 nM (inactive)
C=CCSc1nc2ccccc2n1S(=O)(=O)c1ccc(C)cc1 | 0.5 nM (inactive)
CCCC1=C(C(=O)OCC)C(c2cccs2)C(C#N)=C(N)O1 (stereo not given) | 0.32 nM (inactive)
COc1ccc(-n2c(COc3cccc4ccccc34)nnc2SCC(=O)NCc2ccco2)cc1 | 0.72 nM (inactive)
CCCCCCn1c(COc2ccccc2F)nnc1SCC(=O)N1c2ccccc2NC(=O)C1(C)C | 0.69 nM (inactive)
CCOC(=O)c1sc2nc(C)nc(N3CCN(c4ncccn4)CC3)c2c1C | 0.7 nM (inactive)
Cc1ccc(C(Sc2ccccc2)C(Cn2cncn2)C(=O)c2ccccc2)cc1 (stereo not given) | 0.38 nM (inactive)

Compound | PGE2 EC50 with compound
Cc1ccc(-c2cc3ccccc3nc2N2CCOCC2)cc1 | 0.38 nM (inactive)
CC(C)c1ccc(/C=N/Nc2cc(N3CCOCC3)nc(N3CCOCC3)n2)cc1 | 0.21 nM (inactive)
Clc1ccc(-c2ccc(/C=N/Nc3cc(N4CCOCC4)nc(N4CCOCC4)n3)o2)cc1 | 0.09 nM (inactive)
Cc1ccc(-c2nc(P(=O)(c3ccccc3)c3ccccc3)c(N3CCOCC3)o2)cc1 | 0.39 nM (inactive)
Cc1cccc(Oc2sc(C(=O)c3ccccc3)c(N)c2C#N)c1 | 0.48 nM (inactive)
C[C@H](C(=O)c1ccccc1)[C@@H](c1ccccc1)N1CCOCC1 | 0.33 nM (inactive)
Cc1ccc2[nH]c3c(=S)nc[nH]c3c2c1 | 10.1 nM (inactive)
CN(C)c1nc(-c2ccccc2)c2cnn(Cc3ccccc3)c2n1 | 0.17 nM (inactive)
Cc1cccc(CSc2ncnc3ccccc23)c1 | 0.37 nM (inactive)
CC1(c2ccccc2)CC(C)(C)N(C(=O)C2CCCO2)c2ccccc21 (stereo not given) | 0.39 nM (inactive)
CCc1ccc2[nH]c(=O)c(CN(Cc3nnnn3C3CCCC3)C3CCCCC3)cc2c1 | 0.64 nM (inactive)
O=C(Nc1ccccc1Oc1ccccc1)c1ccc(Br)o1 | 0.3 nM (inactive)
O=C(Nc1ccccc1-c1nc2ccccc2s1)c1ccc(Br)o1 | 0.41 nM (inactive)
CCOC(=O)c1cnc2ccc(OCC)cc2c1N(C)Cc1ccccc1 | 0.07 nM (inactive)
CCCCOc1ccccc1Cn1c(=O)oc2ccccc21 | 0.29 nM (inactive)
CCCOc1ccccc1Cn1c(=O)oc2ccc(C)cc21 | 0.27 nM (inactive)
CC(C)NC(=S)N/N=C1\CCCCC1C1CCCCC1 (stereo not given) | 0.74 nM (inactive)
CCN(c1cccc(C)c1)S(=O)(=O)c1ccc2c3c(cccc13)C(=O)N2 | 0.94 nM (inactive)
C#CCn1c(S(=O)(=O)Cc2ccc(F)cc2)nc(-c2ccccc2)c1-c1ccccc1 | 0.37 nM (inactive)
O=C1COc2ccccc2N1Cc1ccccc1Cl | 0.31 nM (inactive)

Compound | PGE2 EC50 with compound
CC1(C)OC(c2ccccc2)=C/C(=C/C=Nc2ccccc2)O1 | 0.33 nM (inactive)
CCSC1=N/C(=C\c2ccccc2)C(=O)N1c1ccc(OC)cc1 | 0.92 nM (inactive)
CC(=O)c1cc(C#N)c(SCc2ccccc2)nc1C | 0.51 nM (inactive)
CCOc1ccc2cc(C#N)c(SCC(=O)NC(C)CC)nc2c1 (stereo not given) | 0.8 nM (inactive)
O=C(O)c1oc(C(=O)O)c(C(=O)O)c1C(=O)O | 0.58 nM (inactive)
C1=C(c2ccccc2)Nc2ccccc2N=C1c1ccccc1 | 0.4 nM (inactive)
CSc1nnc(-c2ccc(F)cc2)o1 | 1.06 nM (inactive)
CCOC(=O)CSc1nc(-c2ccccc2)nc2ccccc12 | 0.26 nM (inactive)
COC(=O)CSc1nc(-c2ccccc2)nc2ccccc12 | 0.22 nM (inactive)
C=CCn1c(=O)c2c3c(sc2n2c(Nc4ccc(OC)cc4)nnc12)CCCC3 | 0.74 nM (inactive)
CCC(Sc1nc(-c2ccccc2)c(C#N)c(=O)[nH]1)C(=O)Nc1cc(C)on1 (stereo not given) | 3.58 nM (inactive)
Cc1cc2cc(CN(Cc3nnnn3C3CCCCC3)CC3CCCO3)c(=O)[nH]c2cc1C (stereo not given) | 0.34 nM (inactive)
O=C(Cc1ccc(F)cc1)Nc1ccccc1Sc1ccccc1 | 0.23 nM (inactive)
Cc1ccccc1C(=O)Nc1ccccc1Sc1ccccc1 | 0.45 nM (inactive)
COCCCN(C(=O)c1ccco1)c1nc(-c2cc(OC)ccc2OC)cs1 | 0.27 nM (inactive)
CCCCc1nc2sc3c(SCC(=O)NCc4ccco4)ncnc3c2c2c1CCC2 | 0.59 nM (inactive)
CCN(CC)C(=O)CN(c1cc2c(cc1OC)oc1ccccc12)S(=O)(=O)c1ccc(C)cc1 | 0.39 nM (inactive)
Cc1cc2ccccc2nc1SCC(=O)NC1CCCCC1 | 1.22 nM (inactive)
COc1ccc(-c2nc3ccccc3n2Cc2ccccc2)cc1 | 0.33 nM (inactive)
COc1ccc(-c2nc3c(c(=O)[nH]c(=O)n3Cc3ccccc3)n2Cc2ccccc2)cc1 | 0.28 nM (inactive)

Source: PubChem BioAssay AID1421 (Emory University Molecular Libraries Screening Center, 2008)
